Measurements from PubChem BioAssay AID743395 (Broad Institute, 2014).
Screen size: about 1,200 compounds; about 480 (40%) were called active. No rule for the calls is given here. So high a share suggests a set chosen from earlier hits. A selection follows. Potency and affinity values are given separately.

assay: HepG2 cell cytotoxicity, dose response, cytotoxicity control, CellTiter-Glo luminescence, cherry-pick, set 2 (AID 743395); details: HepG2 viability, CellTiter-Glo ATP luminescence, 72 h; series mostly up to 26 µM; activity change, negative = cytotoxicity: at the top concentration;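 also: 0% = neutral control wells and -100% = positive control wells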

| Structure (SMILES) | activity change, negative = cytotoxicity |
| --- | --- |
| COc1ccc(CCC(=O)N2CCN(S(=O)(=O)c3ccc(OC(F)(F)F)cc3)CC2)cc1 | -3.96% (inactive) |
| CS(=O)(=O)N1CC(=O)N2[C@H](C1)[C@H](c1ccc(C#Cc3ccc(F)cc3)cc1)[C@@H]2CO | 9.48% (inactive) |
| CCS(=O)(=O)N1CC(=O)N2[C@H](CO)[C@@H](c3ccc(C#CCC(C)C)cc3)[C@@H]2C1 | -5.68% (inactive) |
| CCS(=O)(=O)N1CC(=O)N2[C@H](C1)[C@@H](c1ccc(C#CCC(C)C)cc1)[C@@H]2CO | 5.82% (inactive) |
| COc1ccccc1N1CCN(/N=C/C=C\c2ccccc2[N+](=O)[O-])CC1 | -6.14% (inactive) |
| COc1cc(SC)ccc1C(=O)N1CCN(c2ccccc2OC)CC1 | -19.4% (inactive) |
| Cc1ccc(C(=O)NCC(=O)OCC(=O)NC(C)c2ccccc2)s1 (configuration not stated) | 1.29% (inactive) |
| C[C@@H]1CN([C@@H](C)CO)C(=O)Cc2cc(NC(=O)Nc3ccc(C(F)(F)F)cc3)ccc2O[C@H]1CN(C)C(=O)Nc1ccccc1 | 1.88% (inactive) |
| C[C@H]1CCCCO[C@H](CN(C)C(=O)Cc2ccccc2)[C@@H](C)CN([C@@H](C)CO)C(=O)c2cc(N(C)C)ccc2O1 | 17.5% (inactive) |
| C[C@H](CO)N1C[C@H](C)[C@H](CN(C)Cc2ccc(Cl)c(Cl)c2)Oc2ccc(NC(=O)C3CCCCC3)cc2CC1=O | -6.82% (inactive) |
| C[C@@H]1CN([C@@H](C)CO)C(=O)c2cc(NC(=O)Nc3cccc4ccccc34)ccc2O[C@@H](C)CCCCO[C@@H]1CN(C)Cc1ccc2c(c1)OCO2 | -26.5% (inactive) |
| C[C@@H]1CN([C@@H](C)CO)C(=O)c2cccc(NC(=O)Nc3ccc4c(c3)OCO4)c2O[C@H]1CN(C)S(=O)(=O)c1ccccc1 | -9.43% (inactive) |
| C[C@@H]1CN([C@@H](C)CO)C(=O)Cc2cc(N(C)C)ccc2O[C@@H]1CN(C)Cc1ccccc1 | 11% (inactive) |
| C[C@@H]1CN([C@H](C)CO)C(=O)c2cc(NC(=O)Cc3cn(C)c4ccccc34)ccc2O[C@@H]1CN(C)Cc1ccc(Cl)c(Cl)c1 | -4.98% [at 23.5 µM] (inactive) |
| CCNC(=O)C1CCCN(C(=O)c2cc(F)ccc2C)CC1 (configuration not stated) | -0.235% (inactive) |
| CCNC(=O)C1(C)CCN(C(=O)c2cc(F)ccc2C)C1 (configuration not stated) | -6.93% (inactive) |
| Cc1cccc(CC(=O)Nc2cccnc2)c1 | -1.85% (inactive) |
| CN1c2ccc(-c3ccc(C#N)cc3)cc2[C@H]2[C@H](CCN2S(=O)(=O)c2cccc(F)c2)[C@H]1CO | -16.1% (inactive) |
| CN1c2ccc(-c3ccc(C#N)cc3)cc2[C@H]2[C@H](CCN2S(=O)(=O)c2cccc(F)c2)[C@@H]1CO | -0.956% (inactive) |
| O=C(O)C1=C[C@@H](O)[C@@H](O)[C@H](O)C1 | -13.4% (inactive) |
| COc1ccc(C(=O)Nc2ccccc2C(=O)Nc2ccccc2)cc1 | -24.1% (inactive) |
| COc1ccc(C(=O)c2cc(OC)c(OC)c(OC)c2)cc1OC | 7.79% (inactive) |

| Structure (SMILES) | activity change, negative = cytotoxicity |
| --- | --- |
| CCOCCOC(=O)COC(=O)c1ccccc1NC(=O)c1ccccc1 | -0.163% (inactive) |
| Cc1nc(NCc2cccnc2)c2c3c(sc2n1)CCCC3 | -5.3% (inactive) |
| COc1ccc(-c2cc(=O)c3c(O)cc(O)cc3o2)cc1 | -9.33% (inactive) |
| O=C1NC(=Nc2cccnc2)S/C1=C/c1ccc(F)cc1 | -14.8% (inactive) |
| Cn1cccc1/C=C1\SC(=Nc2ccc(O)cc2)NC1=O | -16.7% (inactive) |
| C=CC[C@@H](CC(=O)N(CCO)Cc1ccccc1)C(=O)N[C@H](COC(=O)[C@H](CC=C)CC(=O)OC(C)(C)C)Cc1c[nH]c2ccccc12 | -12.6% (inactive) |
| CCCC#Cc1ccc([C@H]2[C@H](CO)N3C(=O)CN(C(=O)Nc4cc(F)ccc4F)C[C@@H]23)cc1 | -5.13% (inactive) |
| O=C(Nc1cc(F)ccc1F)N1CC(=O)N2[C@@H](CO)[C@H](c3ccc(C#CC4CCCCC4)cc3)[C@@H]2C1 | -6.48% (inactive) |
| CC(C)CC#Cc1ccc([C@H]2[C@H](CO)N3C(=O)CN(C(=O)Nc4cc(F)ccc4F)C[C@@H]23)cc1 | -9.28% (inactive) |
| CCCNC(=O)N1[C@H](C#N)[C@H](c2ccc(C#Cc3ccc(F)cc3)cc2)[C@@H]1CO | -23.9% (inactive) |
| Cc1ccc(-c2cccc(CN3CCN(C(C)C)C(CCO)C3)c2)o1 (configuration not stated) | -17.7% (inactive) |
| COc1cc(-c2noc(C)c2C#Cc2ccccn2)cc(OC)c1OC | -16.2% (inactive) |
| COc1cc(-c2noc(C)c2C#Cc2ccsc2)cc(OC)c1OC | -17.5% (inactive) |
| O=C(CCC(=O)N1CCOc2ccc(Cl)cc21)N1CCN(c2ccccn2)CC1 | 2.93% (inactive) |
| CCN1CCCC(OC(=O)c2cc(-c3ccccc3Cl)nc3ccccc23)C1 (configuration not stated) | -10.8% (inactive) |
| CCOc1ccc(-c2cc(C(=O)N/N=C/c3ccc(O)cc3)c3ccccc3n2)cc1 | -21.9% (inactive) |
| COC(=O)Cc1c(O)ccn(Cc2ccc(Cl)c(Cl)c2)c1=O | -16.8% (inactive) |
| CN1C(=O)c2cc(NC(=O)c3ccc(Cl)cc3)ccc2OC[C@@H]2O[C@H](CC(=O)NCc3cccc(F)c3)CC[C@H]21 | 18.6% (inactive) |
| CCN(CC(=O)Nc1ccc(NC(C)=O)cc1)C(=O)c1ccc(N2CCC(C)CC2)c([N+](=O)[O-])c1 | -18.6% (inactive) |
| Cc1c(CCC(=O)O)c(=O)oc2c(C)c(OCc3ccccc3Cl)ccc12 | 5.78% (inactive) |
| COc1ccc(C(C)=O)cc1CS(=O)(=O)CC(=O)NCCc1c[nH]c2ccccc12 | -4.03% (inactive) |
| O=C(CN(Cc1ccco1)Cc1ccco1)Nc1cc(S(=O)(=O)N2CCCCC2)ccc1Cl | 13.7% (inactive) |

| Structure (SMILES) | activity change, negative = cytotoxicity |
| --- | --- |
| Cc1c(OCC(=O)NCCN2CCOCC2)ccc2c3c(c(=O)oc12)CCC3 | -6.09% (inactive) |
| Oc1cc2c(cc1O)C(c1ccccc1)CNCC2 (configuration not stated) | 0.38% (inactive) |
| COc1ccc(OC)c(C2CC(c3ccccc3)=NN2C(=S)Nc2ccccc2)c1 (configuration not stated) | -20.7% (inactive) |
| CCOc1ccc(N(CC)C(=O)COc2cc(=O)n(C)c3ccccc23)cc1 | 11.3% (inactive) |
| CCOC(=O)c1c(C)[nH]c(C)c1C(=O)COC(=O)c1ccc([N+](=O)[O-])s1 | -18.1% (inactive) |
| C/C=C/c1ccc([C@H]2[C@@H](CO)N(C(=O)COC)[C@@H]2CNC(=O)CC)cc1 | -0.817% [at 23.5 µM] (inactive) |
| Cc1cc(/C=N/NC(N)=S)c(O)c(/C=N/NC(N)=S)c1 | -18% (inactive) |
| Cc1cc2c(cc1C)C(c1ccccc1OC(C)C)CC(=O)N2 (configuration not stated) | -16.4% (inactive) |
| O=C(Nc1ccccc1)c1nc[nH]c1C(=O)Nc1ccccc1F | -20.8% (inactive) |
| CN(CC(=O)Nc1cccc(S(=O)(=O)N2CCCC2)c1)CC(=O)Nc1ccc(F)c(F)c1F | -10.9% (inactive) |
| COc1cccc(-c2cccc(-c3nc(C(=O)NCC(F)(F)F)cc4c3[C@H](CCO)N([S@@](=O)C(C)(C)C)C4)c2)c1 | -28.3% (inactive) |
| N#Cc1nc(NCC(F)F)nc(Nc2cc(F)cc(F)c2)n1 | -8.63% (inactive) |
| COCCCNc1nnc(Cc2ccc(Cl)cc2)c(=O)[nH]1 | -22% (inactive) |
| O=C(CN1CCN(S(=O)(=O)c2ccccc2)CC1)Nc1ccccc1Cl | -11.1% (inactive) |
| N#CCC(=O)N/N=C/c1cn(Cc2cccc3ccccc23)c2ccccc12 | 5.87% (inactive) |
| COc1ccc2oc(C(=O)N3CCN(C(=O)c4ccco4)CC3)c(C)c2c1 | -4.08% (inactive) |
| COc1ccc(NC(=O)c2ccc(NC(=O)c3nc4nccc(C)n4n3)cc2)cc1 | -15.4% (inactive) |
| CCCc1nc2ccccc2c(C(=O)OCC(=O)NCc2ccc3c(c2)OCO3)c1CC | -28.8% (inactive) |
| Cc1ccc(S(=O)(=O)N2CCOCC2)cc1NC(=O)COC(=O)c1ccc(Cl)nc1 | 4.96% (inactive) |
| COc1ccc(CC(=O)Nc2nccs2)cc1S(=O)(=O)N1CCOCC1 | -8.61% (inactive) |
| Cc1ccc(S(=O)(=O)N(C)C[C@@H]2OCCCC[C@@H](C)Oc3ccc(NS(=O)(=O)c4ccc(Cl)cc4)cc3C(=O)N([C@@H](C)CO)C[C@@H]2C)cc1 | -3.66% (inactive) |
| COc1ccc(S(=O)(=O)Nc2ccc3c(c2)C(=O)N([C@@H](C)CO)C[C@@H](C)[C@H](CN(C)Cc2ccc(Oc4ccccc4)cc2)O3)cc1 | 14% (inactive) |

| Structure (SMILES) | activity change, negative = cytotoxicity |
| --- | --- |
| COc1ccc(S(=O)(=O)Nc2ccc3c(c2)C(=O)N([C@H](C)CO)C[C@@H](C)[C@@H](CN(C)Cc2ccc(C(F)(F)F)cc2)O3)cc1 | -4.66% (inactive) |
| C[C@@H]1CN([C@H](C)CO)C(=O)c2cc(NC(=O)Cc3ccccc3)ccc2O[C@@H]1CN(C)S(C)(=O)=O | 6.51% [at 23.5 µM] (inactive) |
| C[C@H](CO)N1C[C@H](C)[C@H](CN(C)C(=O)NC2CCCCC2)Oc2ncc(-c3cc4ccccc4o3)cc2C1=O | -3.27% (inactive) |
| Cc1ccc(S(=O)(=O)Nc2ccc3c(c2)C(=O)N([C@@H](C)CO)C[C@H](C)[C@H](CN(C)S(=O)(=O)c2ccc(C)cc2)OCCCC[C@@H](C)O3)cc1 | -3.79% [at 23.5 µM] (inactive) |
| N#C[C@@H]1[C@H](c2ccc(-c3cccc(F)c3)cc2)[C@H](CO)N1C(=O)NC1CCCC1 | -16.6% (inactive) |
| CCCNC(=O)N1[C@H](CO)[C@@H](c2ccc(C3=CCCC3)cc2)[C@@H]1CN(C)C(C)=O | 7.91% (inactive) |
| CCOc1ccccc1N1CCN(C(=O)c2cc3ccccc3cc2OC)CC1 | -16.5% (inactive) |
| Cc1nn(C)c(C)c1/C=C/C(=O)O | -1.57% (inactive) |
| COc1cc(/C=C/C(=O)O)cc(S(=O)(=O)Nc2ccc3cn[nH]c3c2)c1OC | 1.05% (inactive) |
| COc1ccc(C)cc1NC(=O)CNC(c1ccccc1)c1ccc(C)cc1 (configuration not stated) | 8.87% (inactive) |
| O=C(CSC1=NNC(c2ccccn2)S1)Nc1ccccc1 (configuration not stated) | -4.35% (inactive) |
| CN(C)S(=O)(=O)c1ccc2c(c1)/C(=C/c1cc3c([nH]1)CCCC3)C(=O)N2 | -13% (inactive) |
| CN(c1ccc(O)cc1)c1nc(-c2cccs2)cs1 | -12.2% (inactive) |
| COC(=O)Cn1c(=NC(=O)c2cc(-c3cccs3)nc3ccccc23)sc2cc(S(N)(=O)=O)ccc21 | -5.09% (inactive) |
| C=CCN=c1scc(C)n1/N=C/c1ccc(O)c(O)c1 | -26.3% (inactive) |
| COCOc1cccc(CN2CCC(C)(Oc3cccc(C#N)c3)C2)c1 (configuration not stated) | -17.5% (inactive) |
| O=C(NCc1cccs1)c1cc(-c2ccccc2)nn1CC1CC(c2cccc([N+](=O)[O-])c2)=NO1 (configuration not stated) | -7.8% (inactive) |
| C=CCN1C(=O)/C(=C/C=C2/N(CC)c3ccc(S(=O)(=O)N(C)C)cc3N2CC)SC1=S | -19.1% (inactive) |
| CCOc1ccc(Cl)cc1C1=CC(=O)C[C@H](c2ccc(OC)cc2)C1 | -6.55% (inactive) |
| COc1ccc(C2CN=NC23CCc2ccccc2C3=O)cc1 (configuration not stated) | -5.59% (inactive) |
| COc1ccc2c(c1)C(=O)CC(c1ccc3c(c1)OCCO3)O2 (configuration not stated) | -9.83% (inactive) |
